{"source": "PubChem BioAssay (NCI)", "note": "“And” between values parts separate entries of the source, which are not always exact repeats. Equal entries are not always repeated. Compounds without any hit were thinned out: in the full panel of roughly 83,000, 20% have a hit.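 Negative percent growth values reflect cell death: -40 means 40% of the cells present at the start died, and -100 means all died.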 The source made the active and inactive calls. The calls were made as follows: active = growth percent below 10; inactive = the rest."}
{"test_system": "MDA-MB-468 breast", "test": "NCI-60 one-dose screen, 48 h (100 = growth as untreated, 0 = no growth, -100 = all killed)", "settings": "10 µM unless noted"}
{"compound": "CCOC(=O)NNC(=S)Nc1ccccc1", "growth": "97.7% (inactive)"}
{"compound": "Cc1ccc(CNc2ccc(Cl)cc2NCc2ccc(C)c(O)c2)cc1O", "growth": "32.5% (inactive)"}
{"compound": "COc1ccc(S(=O)(=O)c2ccc(F)cc2)cc1", "growth": "105% (inactive)"}
{"compound": "COC(=O)[C@H]1CCCN1C[C@@H](O)CN1C(=O)/C(=C\\c2cc(OC)c(OC)c(OC)c2)c2ccccc21", "growth": "111% (inactive)"}
{"compound": "Cc1nc2sc(C(=O)Nc3cccc4ccccc34)c(N)c2cc1C(C)O", "note": "(stereo not given)", "growth": "25.3% (inactive)"}
{"compound": "N#CC(C(=O)/C(=N/NC(=O)c1ccccc1O)C(C#N)c1ccccc1)c1ccccc1", "note": "(stereo not given)", "growth": "67.1% (inactive)"}
{"compound": "O=C(/C(=N/O)S(=O)(=O)c1ccccc1)c1cccs1", "growth": "101% (inactive)"}
{"compound": "N=C1CC(=O)NN1C(=O)CSc1nc2sc3c(c2c(=O)n1-c1ccc(Cl)cc1)CCCC3", "growth": "106% (inactive)"}
{"compound": "CN(C)CC1(C)Cc2ccsc2C1O", "note": "(stereo not given)", "growth": "104% (inactive) and 109% (inactive)"}
{"compound": "Cc1[nH]c(/C=C2\\C(=O)Nc3ccc(F)cc32)c(C)c1C(=O)NC[C@H](O)CN1CCOCC1", "growth": "114% (inactive)"}
{"compound": "Cc1cc(=O)[nH]c(O)c1C#N", "growth": "97.5% (inactive) and 95.9% (inactive) and 111% (inactive)"}
{"compound": "Nc1ccc2c(c1)c(N)nn2C(=O)Nc1ccc(Cc2ccccc2)cc1", "growth": "98.4% (inactive)"}
{"compound": "O=C(c1c[nH]c(=O)c(-c2ccccc2)c1)c1ccccc1O", "growth": "80.8% (inactive)"}
{"compound": "COc1cc2c(=O)n(CCCN(C)C)c3c4cc5c(cc4ccc3c2cc1OC)OCO5", "growth": "57.7% (inactive)"}
{"compound": "CN(C)c1ccc(Nc2c3ccccc3nc3cc(NC(=O)CCN4CCCC4)ccc23)cc1", "growth": "-74.9% (active)"}
{"compound": "NCCCn1c2c(c3cc(-c4ccn[nH]4)ccc3c1=O)C(=O)c1ccccc1-2", "growth": "62.6% (inactive)"}
{"compound": "COc1ccc2c(c1)Oc1nc(N)c(C#N)c(N)c1C2Sc1ccc(SC)cc1", "note": "(stereo not given)", "growth": "-40.8% (active)"}
{"compound": "Cc1ccc(C2=C/C(=C/c3ccc(Br)cc3)C(=O)N2CCc2ccc(S(N)(=O)=O)cc2)cc1", "growth": "92.7% (inactive)"}
{"compound": "CCC(=C(c1ccc(OCCN2CCCC2)cc1)c1ccc(OCCN2CCCC2)cc1)c1ccc(Cl)cc1", "growth": "-53.5% (active)"}
{"compound": "O=C(Nc1ccc(Oc2ccc(Nc3nc4ccccc4s3)cc2)cc1)Nc1ccc(Cl)c(Cl)c1", "growth": "8.01% (active)"}
{"compound": "CN1c2ccccc2Sc2cc(C=C(C#N)C#N)ccc21", "growth": "-24.4% (active)"}
{"compound": "CCN(CC)CCCNc1cc(OC)c(OC)c2cccnc12", "growth": "90.5% (inactive)"}
{"compound": "CCc1ccc(Nc2cc(C)nc3nc(C)nn23)cc1", "growth": "-87.8% (active)"}
{"compound": "CS(=O)(=O)OCC1NC(=O)C(COS(C)(=O)=O)NC1=O", "note": "(stereo not given)", "growth": "87% (inactive) and 79.3% (inactive)"}
{"compound": "CC(C)c1ccc(C(=O)OC(=O)c2ccc(C(C)C)cc2)cc1", "growth": "110% (inactive)"}
{"compound": "CNC(=O)c1cc(Oc2cccc3nc(Nc4ccc(Cl)c(F)c4)ccc23)ccn1", "growth": "51.3% (inactive)"}
{"compound": "NC(N)=NCCCCCNc1noc(Cc2c[nH]c3cc(Br)ccc23)n1", "growth": "1.76% (active)"}
{"compound": "C=C1CC[C@@H]2[C@](C)(COC(C)=O)[C@H](OC(C)=O)CC[C@@]2(C)[C@@H]1C/C=C1/C(=O)OC[C@H]1OC(C)=O", "growth": "7.98% (active)"}
{"compound": "CN(C)S(=O)(=O)c1ccc(S(=O)(=O)Nc2cccc(Cl)c2N2CCCCC2)cc1", "growth": "67.8% (inactive)"}
{"compound": "CCN1C(=O)N(CC)C2C1NN=c1s/c(=C\\c3ccc(Br)cc3)c(=O)n12", "note": "(stereo not given)", "growth": "7.21% (active)"}
{"compound": "COc1ccc(Nn2c(SCC(=O)Nc3nc(-c4ccc(Cl)cc4)cs3)nc(C)c2C)cc1", "growth": "26.2% (inactive)"}
{"compound": "CC1(C)CCCC2=C1C(=O)N(SC(Cl)(Cl)Cl)C2=O", "growth": "79.6% (inactive)"}
{"compound": "CCOC(=O)C1=C(c2ccccc2)N=C2SC=C(c3ccc(Cl)cc3)N2C1c1ccc(Cl)cc1", "note": "(stereo not given)", "growth": "41.3% (inactive)"}
{"compound": "Oc1ccccc1C=Nc1ccccc1N=Cc1ccccc1O.[Cu+2]", "growth": "47.5% (inactive)"}
{"compound": "O=c1nc2sc3nc4ccccc4cc3cc-2s1", "growth": "124% (inactive)"}
{"compound": "Cc1ccc(Nc2nc(N)nc(CSCC(=O)NN)n2)cc1", "growth": "95.7% (inactive)"}
{"compound": "CC1(C)CC[C@]2(C(=O)O)CC[C@]3(C)C(=CC[C@@H]4[C@@]5(C)Cc6c([nH]c7ccccc67)C(C)(C)[C@@H]5CC[C@]43C)[C@@H]2C1", "growth": "53.4% (inactive)"}
{"compound": "N#C/C(=C\\c1ccc(Br)cc1)n1nnc2cc(F)c(F)cc21", "growth": "-6.6% (active)"}
{"compound": "CC(C)(C)c1nn(-c2ccccc2)c2c1COCN2Cc1ccc(Cl)cc1", "growth": "89% (inactive)"}
{"compound": "COC1=CC(=O)C(OC)=C(O)C1=O", "growth": "91.8% (inactive)"}
